Experimental data from the antibiotic and cytotoxicity screens of Wong et al. (2023).
Hit rate of the full screen: of about 39,000 compounds, about 3,300 (8.5%) were called active. This excerpt belongs to a sample that is enriched for actives.

System: HepG2
Assay: cytotoxicity call (relative viability < 0.9)
Conditions: 10 µM

SMILES	cytotoxicity call
C[C@@H](CO)N1C(=O)[C@@H]2[C@H]3C(=O)OCCC=C[C@H]3O[C@]23C=CCN(Cn2nnc4ccccc42)C(=O)[C@@H]13	inactive
Cc1noc(C)c1NC(=O)Nc1ccc2c(c1)CC(=O)N([C@H](C)CO)C[C@@H](C)[C@@H](CN(C)Cc1ccc(-c3ccccc3)cc1)O2	inactive
C[C@@H]1CN([C@H](C)CO)C(=O)c2ccccc2-c2ccccc2CO[C@@H]1CN(C)C(=O)Nc1ccc(-c2ccccc2)cc1	inactive
CC(=O)Oc1ccc(-c2cc(=O)c3c(OC(C)=O)cc(OC(C)=O)cc3o2)cc1	inactive
COCCCN1C(=O)[C@@]2(Cc3ccccc31)c1ccccc1C(=O)N(C1CCCCC1)[C@H]2c1ccc(CO)cc1	inactive
Cn1nnnc1NCc1ccccc1	inactive
C[C@H](CO)N1C[C@H](C)[C@H](CN(C)C(=O)Nc2ccc3c(c2)OCO3)Oc2cc(C#Cc3ccncc3)ccc2S1(=O)=O	inactive
C[C@H]1CCCCO[C@H](CN(C)Cc2ccc3c(c2)OCO3)[C@@H](C)CN([C@@H](C)CO)C(=O)c2cc(NC(=O)NC3CCCCC3)ccc2O1	inactive
COC(=O)Nc1nc2ccc(S(=O)c3ccccc3)cc2[nH]1 (stereo not given)	active
C[C@@H]1CN([C@H](C)CO)C(=O)c2cc(NS(=O)(=O)c3cccs3)ccc2O[C@@H](C)CCCCO[C@@H]1CN(C)CC1CCCCC1	inactive
C[C@@H](O)C#Cc1cnc2c(c1)C(=O)N([C@@H](C)CO)C[C@H](C)[C@@H](CN(C)C(=O)CN1CCOCC1)O2	inactive
COc1ccc(CN(C)C[C@H]2OCCCC[C@@H](C)Oc3ccc(NS(=O)(=O)c4ccc(Cl)cc4)cc3C(=O)N([C@H](C)CO)C[C@@H]2C)cc1	inactive
C[C@H](CO)N1C[C@H](C)[C@H](CN(C)S(=O)(=O)c2ccc(F)cc2)Oc2c(NC(=O)Nc3cccc4ccccc34)cccc2C1=O	inactive
C[C@@H]1CCCCO[C@@H](CN(C)S(=O)(=O)c2ccccc2)[C@H](C)CN([C@@H](C)CO)C(=O)c2cc(NC(=O)C3CCCCC3)ccc2O1	inactive
O=C(CSc1nnc[nH]1)C1CC1	inactive
Cc1noc(C)c1S(=O)(=O)Nc1ccc2c(c1)CC(=O)N([C@H](C)CO)C[C@H](C)[C@H](CN(C)Cc1ccncc1)O2	inactive
C[C@H]1CN([C@@H](C)CO)C(=O)c2cc(Br)cnc2O[C@H]1CN(C)S(=O)(=O)c1ccccc1	inactive
COC(=O)CCc1c(c/2[nH]c1/C=C/1\N=C(/C=C/3\N=C(/C=C/4\N/C(=C2)[C@]2(C)[C@H](C(=O)OC)C(=CC=C42)C(=O)OC)C(=C3C=C)C)C(=C1CCC(=O)O)C)C	active
O=C(C[C@@H]1CC[C@H]2[C@@H](COC[C@@H](O)CN2S(=O)(=O)c2cccc(Cl)c2)O1)N1CCOCC1	inactive
O=C(C[C@@H]1C[C@@H]2c3cc(NC(=O)NC4CCCC4)ccc3O[C@@H]2[C@@H](CO)O1)NCCN1CCCCC1	inactive
C[C@@H]1CCCCO[C@H](CN(C)Cc2ccc(C(F)(F)F)cc2)[C@@H](C)CN([C@@H](C)CO)C(=O)c2cc(NC(=O)Nc3ccc(F)cc3)ccc2O1	active
C[C@@H]1CN([C@@H](C)CO)C(=O)c2cccc(NC(=O)c3nc4ccccc4s3)c2O[C@H]1CN(C)CC1CCCCC1	inactive

SMILES	cytotoxicity call
COc1ccc(S(=O)(=O)N(C)C[C@H]2Oc3c(NS(=O)(=O)c4cn(C)cn4)cccc3C(=O)N([C@@H](C)CO)C[C@@H]2C)cc1	inactive
Cc1cccc(S(=O)(=O)N2C[C@H](O)COC[C@@H]3O[C@@H](CC(=O)NCCCN4CCOCC4)CC[C@H]32)c1	inactive
COc1ccc(S(=O)(=O)N2C[C@@H](O)COC[C@H]3O[C@H](CC(=O)N[C@@H]4CCN(Cc5ccccc5)C4)CC[C@@H]32)cc1	inactive
C[C@H](CO)N1C[C@H](C)[C@H](CN(C)C(=O)c2ccccn2)Oc2cc(C#Cc3ccccc3)ccc2S1(=O)=O	inactive
O=C(N1CCOCC1)[C@@]1(CCS(=O)(=O)c2ccccc2)COC(c2ccc(OCCCO)cc2)=N1	inactive
COc1ccc(CN(C)C[C@@H]2OCCCC[C@@H](C)Oc3ccc(NC(=O)Nc4ccc(C(F)(F)F)cc4)cc3C(=O)N([C@H](C)CO)C[C@H]2C)cc1	active
C[C@@H]1CCCCO[C@@H](CN(C)C(=O)Nc2cccc3ccccc23)[C@H](C)CN([C@@H](C)CO)C(=O)c2cc(NC(=O)C3CCCCC3)ccc2O1	inactive
C[C@@H]1CCCCO[C@@H](CN(C)Cc2ccc3c(c2)OCO3)[C@H](C)CN([C@@H](C)CO)C(=O)c2cc(NC(=O)Nc3ccc(C(F)(F)F)cc3)ccc2O1	active
COc1ccc2c3c([nH]c2c1)[C@H](CO)N(C[C@]13CCN(CC1)C(=O)Nc1ccc2c(c1)OCO2)C(=O)Nc1ccc(cc1)F	inactive
COc1ccc(CN(C)C[C@H]2Oc3c(NC(=O)c4ccc(-c5nccs5)cc4)cccc3C(=O)N([C@@H](C)CO)C[C@H]2C)cc1	inactive
C[C@@H]1CCCCO[C@H](CN(C)C(=O)Nc2cccc3ccccc23)[C@H](C)CN([C@@H](C)CO)C(=O)c2cc(NS(=O)(=O)c3ccc(F)cc3)ccc2O1	active
C[C@H]1CN([C@@H](C)CO)S(=O)(=O)c2ccc(-c3cccnc3)cc2O[C@H]1CN(C)CC1CCOCC1	inactive
O=C(C[C@@H]1CC[C@H]2[C@@H](COC[C@H](O)CN2CC2CCOCC2)O1)N1CCOCC1	inactive
Nc1ccn([C@@H]2O[C@H](CO)[C@@H](O)C2(F)F)c(=O)n1	inactive
C[C@H]1CN([C@@H](C)CO)C(=O)Cc2cc(NC(=O)Nc3ccc(C(F)(F)F)cc3)ccc2O[C@H]1CN(C)S(=O)(=O)c1ccc(Cl)cc1	active
C[C@H](CO)N1C[C@H](C)[C@H](CN(C)Cc2ccc3c(c2)OCO3)OCCCC[C@H](C)Oc2ccc(NC(=O)C3CCCCC3)cc2C1=O	inactive
C[C@@H]1CCCCO[C@H](CN(C)S(=O)(=O)c2cccs2)[C@@H](C)CN([C@@H](C)CO)C(=O)c2cc(NC(=O)Nc3ccc(C(F)(F)F)cc3)ccc2O1	active
C[C@H](CO)N1C[C@H](C)[C@H](CN(C)Cc2ccc(Cl)c(Cl)c2)Oc2ccc(NC(=O)NC3CCCCC3)cc2C1=O	inactive
COc1ccc(S(=O)(=O)N[C@H]2CC[C@H](CC(=O)N3CCN(c4ccccc4)CC3)O[C@@H]2CO)cc1	inactive
C[C@@H]1CN([C@H](C)CO)C(=O)Cc2cc(NC(=O)Nc3ccc(F)cc3)ccc2O[C@H]1CN(C)C(=O)Nc1cccc2ccccc12	inactive
Cc1ccc(S(=O)(=O)N(C)C[C@@H]2Oc3ccc(NC(=O)Nc4cccc5ccccc45)cc3CC(=O)N([C@H](C)CO)C[C@@H]2C)cc1	active
C[C@@H]1O[C@@H](O[C@H]2[C@H](Oc3cc(O)c(C(=O)CCc4ccc(O)cc4)c(O)c3)O[C@H](CO)[C@@H](O)[C@@H]2O)[C@H](O)[C@H](O)[C@H]1O	inactive

SMILES	cytotoxicity call
Oc1c(I)cc(I)c2cccnc12	active
COc1ccc(CN(C)C[C@@H]2Oc3c(NC(=O)CCCCCC(=O)Nc4ccccc4N)cccc3C(=O)N([C@H](C)CO)C[C@H]2C)cc1	inactive
O=C1OC(c2cc(I)c(O)c(I)c2)(c2cc(I)c(O)c(I)c2)c2ccccc21	inactive
C[C@@H]1CN([C@@H](C)CO)C(=O)c2cccc(NC(=O)C3CCOCC3)c2O[C@H]1CN(C)S(=O)(=O)c1cn(C)cn1	inactive
C[C@H](CO)N1C[C@H](C)[C@H](CN(C)C(=O)Nc2ccc(C(F)(F)F)cc2)Oc2ccc(NC(=O)Nc3ccc4c(c3)OCO4)cc2CC1=O	inactive
COCC(=O)N1CC[C@]2(CC1)CN(Cc1cccc(c1)OC)[C@@H](CO)c1c2c2ccc(cc2n1C)OC	inactive
O=C(C[C@H]1CC[C@H]2[C@@H](COC[C@@H](O)CN2S(=O)(=O)c2cccc(F)c2)O1)NCc1ccncn1	inactive
C[C@H](CO)N1C[C@H](C)[C@H](CN(C)Cc2ccccc2)Oc2ccc(NC(=O)Nc3cccc4ccccc34)cc2CC1=O	active
C[C@@H]1CN([C@H](C)CO)C(=O)CCCn2cc(nn2)CO[C@H]1CN(C)C(=O)Nc1ccc2c(c1)OCO2	inactive
C[C@@H]1CN([C@H](C)CO)C(=O)c2cccc(NC(=O)c3nc4ccccc4s3)c2O[C@@H]1CN(C)C(=O)Nc1cccc2ccccc12	inactive
C[C@@H]1CN([C@@H](C)CO)C(=O)c2cc(NC(=O)CCN3CCOCC3)ccc2O[C@@H]1CN(C)Cc1ccccc1	inactive
Cc1nc(COP(=O)(O)O)cc2c1[O][Mn][O]c1c(cc(COP(=O)(O)O)nc1C)CN(CC(=O)O)CCN(CC(=O)O)C2	inactive
C(=N\c1ccccc1)/c1ccccc1	inactive
C[C@H](CO)N1C[C@H](C)[C@H](CN(C)C(=O)c2ccccc2)OCCCC[C@H](C)Oc2ccc(NS(=O)(=O)c3cccs3)cc2C1=O	inactive
O=[N+]([O-])c1ncn(Cc2ccccn2)n1	inactive
Cc1noc(C)c1NC(=O)Nc1ccc2c(c1)C(=O)N([C@@H](C)CO)C[C@@H](C)[C@@H](CN(C)Cc1ccc(C(F)(F)F)cc1)O2	inactive
CC1CCC2C(C)C(OC(=O)CCC(=O)O)OC3OC4(C)CCC1C32OO4 (stereo not given)	active
COc1ccccc1CNC(=O)C[C@@H]1CC[C@@H]2[C@H](COC[C@@H](O)CN2C(=O)Nc2ccc(F)cc2)O1	inactive
COc1ccc(CN(C)C[C@@H]2Oc3c(NC(=O)Nc4ccc(C(F)(F)F)cc4)cccc3C(=O)N([C@@H](C)CO)C[C@H]2C)cc1	active
C[C@H]1CN([C@@H](C)CO)S(=O)(=O)c2ccc(C#CC3(O)CCCC3)cc2O[C@H]1CN(C)C(=O)Nc1cccc(F)c1	inactive
C[C@H](CO)N1C[C@H](C)[C@H](CN(C)C(=O)Nc2ccc(C(F)(F)F)cc2)OCc2cnnn2CCCC1=O	active
